Measurements as given in PubChem BioAssay AID1159580 (chemical genetic matrix, 2015).
Several values for one entry are separate records, joined by “and”; a condition that tells them apart may be missing. Identical values can stand only once. In all, about 5,500 compounds went through this assay and about 2,000 (36%) were called active. About 18% were inconclusive and are not listed. No stated cut-off is given here; in the data, active means normalized growth mostly below about 0.91 (no sharp cut-off); inconclusive means no clear call, values can overlap the other calls; inactive means mostly above about 0.92. The list shows a part of the results.

Assay: chemical genetic growth profiling, strain panel (AID 1159580);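 further: tested at 20 µM; growth read once vehicle control cultures reached saturation at 30 °C; 1 = growth at the plate median or of vehicle wells; lower values mean less growth of the strain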
Conditions: S. cerevisiae deletion strains, growth OD

Measured: normalized growth

NC(=O)NC(=O)Cc1ccccc1
inactive: locus YAL013W, strain DEP1, active compounds read low 1.03 | locus YAL021C, strain ccr4, active compounds read low 0.999 | locus YAL026C, strain drs2, active compounds read low 0.976 | locus YAL030W, strain snc1, active compounds read low 0.995 | locus YBL061C, strain skt5, active compounds read low 0.975 | locus YBR009C, strain hhf1, active compounds read low 1.04 | locus YBR021W, strain FUR4, active compounds read low 1.02 | locus YBR023C, strain chs3, active compounds read low 0.974 | locus YBR171W, strain sec66, active compounds read low 0.992 | locus YBR229C, strain ROT2, active compounds read low 0.995 | locus YBR231C, strain swc5, active compounds read low 1.01 | locus YBR279W, strain paf1, active compounds read low 0.979 | locus YCL011C, strain gbp2, active compounds read low 0.961 | locus YCL016C, strain dcc1, active compounds read low 0.96 | locus YCL029C, strain bik1, active compounds read low 0.997 | locus YCL069W, strain vba3, active compounds read low 1.01 | locus YCR088W, strain abp1, active compounds read low 0.993 | locus YDL005C, strain med2, active compounds read low 0.98 | locus YDL035C, strain GPR1, active compounds read low 1.02 | locus YDL040C, strain nat1, active compounds read low 0.991 | locus YDL074C, strain BRE1, active compounds read low 1.16 | locus YDL101C, strain DUN1, active compounds read low 1 | locus YDL134C, strain PPH21, active compounds read low 1 | locus YDL185W, strain tfp1, active compounds read low 0.992 | locus YDL192W, strain arf1, active compounds read low 0.991 | locus YDR001C, strain nth1, active compounds read low 0.98 | locus YDR069C, strain doa4, active compounds read low 0.99 | locus YDR101C, strain arx1, active compounds read low 0.994 | locus YDR137W, strain rgp1, active compounds read low 0.979 | locus YDR150W, strain NUM1, active compounds read low 1.01 | locus YDR159W, strain sac3, active compounds read low 0.997 | locus YDR162C, strain NBP2, active compounds read low 1.04 | locus YDR195W, strain ref2 0.994 | locus YDR297W, strain sur2, active compounds read low 0.996 | locus YDR318W, strain mcm21, active compounds read low 0.993 | locus YDR334W, strain swr1, active compounds read low 0.978 | locus YDR335W, strain msn5, active compounds read low 0.964 | locus YDR388W, active compounds read low 0.995 | locus YDR392W, strain spt3, active compounds read low 0.916 | locus YDR502C, strain sam2, active compounds read low 1.01 | locus YEL003W, strain gim4, active compounds read low 0.998 | locus YEL037C, strain rad23, active compounds read low 0.983 | locus YEL061C, strain CIN8 (second series), active compounds read low 0.976 | locus YEL061C, strain CIN8, active compounds read low 1.03 | locus YER015W, strain faa2, active compounds read low 0.99 | locus YER016W, strain bim1, active compounds read low 0.96 | locus YER110C, active compounds read low 0.998 | locus YER111C, strain swi4, active compounds read low 0.981 | locus YER155C, strain BEM2 (second series), active compounds read low 1.04 | locus YER155C, strain BEM2, active compounds read low 1 | locus YER167W, strain BCK2, active compounds read low 1 | locus YFR010W, strain ubp6, active compounds read low 1.01 | locus YGL078C, strain dbp3, active compounds read low 1 | locus YGL086W, strain mad1, active compounds read low 0.995 | locus YGL167C, strain pmr1, active compounds read low 1 | locus YGL173C, strain kem1, active compounds read low 1.04 | locus YGL227W, strain vid30, active compounds read low 1 | locus YGL240W, strain doc1, active compounds read low 1.04 | locus YGL248W, strain PDE1, active compounds read low 1 | locus YGL253W, strain hxk2, active compounds read low 0.955 | locus YGR078C, strain PAC10, active compounds read low 1.01 | locus YGR135W, strain pre9, active compounds read low 0.993 | locus YGR229C, strain SMI1, active compounds read low 1.13 | locus YGR252W, strain gcn5, active compounds read low 1.14 | locus YHR013C, strain ard1, active compounds read low 0.964 | locus YHR027C, strain rpn1, active compounds read low 0.999 | locus YHR030C, strain SLT2, active compounds read low 1 and 0.964 | locus YHR079C, strain IRE1 (second series), active compounds read low 1 | locus YHR079C, strain IRE1, active compounds read low 0.978 | locus YHR094C, strain hxt1, active compounds read low 1 | locus YHR129C, strain ARP1, active compounds read low 1 | locus YHR142W, strain chs7, active compounds read low 0.931 | locus YHR200W, strain rpn10, active compounds read low 0.991 | locus YIL066C, strain RNR3, active compounds read low 1.01 | locus YIL073C, strain SPO22, active compounds read low 0.979 | locus YIL125W, strain kgd1, active compounds read low 1 | locus YIR030C, strain dcg1, active compounds read low 0.995 | locus YJL092W, strain hpr5, active compounds read low 0.977 | locus YJL095W, strain BCK1 (second series), active compounds read low 0.967 | locus YJL095W, strain BCK1, active compounds read low 1.04 and 0.989 | locus YJL115W, strain asf1, active compounds read low 0.957 | locus YJL129C, strain trk1, active compounds read low 0.955 | locus YJL134W, strain LCB3, active compounds read low 1.01 | locus YJL154C, strain vps35, active compounds read low 0.984 | locus YJL164C, strain tpk1, active compounds read low 0.998 | locus YJL166W, strain qcr8, active compounds read low 1 | locus YJL168C, strain set2, active compounds read low 0.997 | locus YJL187C, strain SWE1 (second series), active compounds read low 0.995 | locus YJL187C, strain SWE1, active compounds read low 0.994 | locus YJR043C, strain POL32, active compounds read low 1.03 | locus YJR066W, strain TOR1, active compounds read low 0.931
